Source: PubChem BioAssay
Only some compounds are listed: those with a hit (about 27% of all), similar ones and a draw of the others.
CYP2C9 inhib = blockers of cytochrome P450 2C9 activity – biochemical, luminescence, ADME assay, primary screen; P11712; CYP2C9 Supersomes, luciferin-H conversion; inhibition, % at 5 µM; actives 20% (n = 96,000); AID 777, 2007;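 active = blocking of liver enzyme CYP2C9 beyond about 50% at 5 µM, limit read from the data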
Target sequence (P11712 whole entry, looked up): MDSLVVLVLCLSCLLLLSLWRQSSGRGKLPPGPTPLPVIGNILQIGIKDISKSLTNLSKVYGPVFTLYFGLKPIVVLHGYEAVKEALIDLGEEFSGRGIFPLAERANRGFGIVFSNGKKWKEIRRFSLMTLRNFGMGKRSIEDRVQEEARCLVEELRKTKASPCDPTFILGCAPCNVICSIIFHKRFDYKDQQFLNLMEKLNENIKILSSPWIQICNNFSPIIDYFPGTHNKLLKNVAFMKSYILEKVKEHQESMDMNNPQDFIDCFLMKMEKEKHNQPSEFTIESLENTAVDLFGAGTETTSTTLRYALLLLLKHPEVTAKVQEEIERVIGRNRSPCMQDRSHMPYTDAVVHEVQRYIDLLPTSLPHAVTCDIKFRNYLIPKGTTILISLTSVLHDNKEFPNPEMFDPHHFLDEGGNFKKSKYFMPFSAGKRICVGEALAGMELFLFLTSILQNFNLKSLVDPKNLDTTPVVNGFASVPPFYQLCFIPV
CYP2C9 activ = human CYP2C9 activators, primary screen, biochemical, luminescence; Cytochrome P450 2C9 (Homo sapiens), P11712; recombinant CYP2C9, luciferin-H conversion; stronger effect = higher value; factor 1 = untreated enzyme, 0 = blocked; activation factor at 5 µM; actives 1.4% (n = 96,000);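 active = activation factor of 2 or more for CYP2C9 at a 5 µM dose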;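 note: 0 = sulfaphenazole-blocked wells and 1 = vehicle-only wells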
CYP2C19 activ = human CYP2C19 activators, primary screen, biochemical, luminescence; recombinant CYP2C19, luciferin-H EGE luminescence; stronger effect = higher value; 0 = fully inhibited enzyme, 1 = untreated enzyme; Cytochrome P450 2C19 (Homo sapiens), P33261; activation factor at 5 µM; AID 1025, 2008; 96,000 tested, under 10 active;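 active = activation factor of at least 2 at 5 µM in the primary screen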;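 note: 0 = wells with 2.5 mM tranylcypromine and 1 = vehicle-only wells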
Cav32 inh = Cav3.2 calcium influx blockers – cell-based, Fluo-4 calcium fluorescence, FDSS, MLSMR library, primary screen | Voltage-dependent T-type calcium channel subunit alpha-1H (Homo sapiens), O95180 | Cav3.2-expressing cells; stronger effect = lower value | B-score at 10 µM | actives 4% (n = 100,000) | AID 449739, 2010;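 active = single-dose well whose peak fluorescence ratio is a statistical outlier from its plate by either plate-standardised score or position-corrected B-score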
CYP2C19 inhib = blockers of cytochrome P450 2C19 activity – biochemical, luminescence, ADME assay, primary screen; P33261; CYP2C19 Supersomes, luciferin-H EGE luminescence, 30 min; inhibition, % at 5 µM; actives 21% (n = 96,000); AID 778, 2007;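 active = CYP2C19 inhibition above a set limit at 5 µM in the primary screen, cut at about 50% in these data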;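 note: plate controls were negative control wells for no effect and 2.5 mM tranylcypromine positive control for full effect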
An asterisk follows results filed as active; · = no result given.

SMILES	CYP2C9 inhib	CYP2C9 activ	CYP2C19 activ	Cav32 inh	CYP2C19 inhib
CCCCOC(=O)CSc1n[nH]c(=O)[nH]c1=O	16.6	0.8	0.9	·	7.2
CCC(c1nnnn1C1CCCCC1)N(Cc1ccco1)Cc1cc2ccc(OC)cc2[nH]c1=O (configuration not stated)	83.9*	0.2	0	-0.677	95.3*
O=C(CN1CCN(Cc2ccccc2F)C1=O)NCCc1ccc(Cl)cc1	88.1*	0.1	0.3	-3.1	66.5*
CCOC(=O)c1c(C)[nH]c(C(=O)COC(=O)C2(C)CC2(Cl)Cl)c1C (configuration not stated)	99.1*	0	0.8	-1.83	23.9
CCOC(=O)C1=C(C)NC2=C(C(=O)c3ccccc32)C1c1cccnc1 (configuration not stated)	-0.6	1	0.9	0.622	11.2
COc1ccc(N2CCN(S(=O)(=O)c3ccc(C(=O)NCc4ccco4)cc3)CC2)cc1	·	·	·	-3.86*	·
CCN(CC)CCCN1C(=O)C(O)=C(C(=O)c2cccs2)C1c1ccccn1 (configuration not stated)	·	·	·	0.235	·
CCc1noc(C)c1C(=O)Nc1sc(C(=O)N(C)C)c(C)c1C(=O)OC	59.6*	0.4	0.5	0.299	46.3
CCn1ncc(/C=N/NS(=O)(=O)c2ccc(Cl)cc2)c1C	88.3*	0.1	0.3	0.377	66.6*
O=C1CC(c2ccccc2)CC(O)=C1C=NCCN1CCN(C(=S)Nc2cccc(Cl)c2)CC1 (configuration not stated)	47.2	0.5	0.3	-3.6	72.3*
CCC1(C)N=c2c(c(=O)n(C)c(=O)n2C)=NO1 (configuration not stated)	-11.6	1.1	1.1	-0.164	-14.1
N=C1C(c2ccccc2)=C(O)CN1c1ccccc1N1CCOCC1	-9.0	1.1	0.9	0.133	8.2
C=CCOc1c(OC)cc(Cl)cc1C1NC(=O)NC(C)=C1C(C)=O (configuration not stated)	-5.9	1.1	1	0.0834	-2.8
COC(=O)CSc1nc2sc3c(c2c(=O)n1C1CCCCC1)CCN(C)C3	51.7*	0.5	0.2	·	78.2*
C=CCc1c(C)nn(CC(=O)O)c1-c1ccccc1	0.3	1	1	0.0714	-4.8
c1ccc(C2=NNC(=NC3CC3)SC2)cc1	54.2*	0.5	0.2	0.861	84.2*
COc1cc(OC)cc(C(=O)N[C@H](C(=O)OCC(=O)c2ccc3c(c2)NC(=O)CO3)C(C)C)c1	25.8	0.7	0.7	-0.0412	28.7
CCOC(=O)c1c(N)c(C#N)c2n1CCCCC2	34.5	0.7	0.1	1.04	94.8*
NCCCC[C@H](N)c1nnc([C@H](CCC(=O)O)NC(=O)C2CCNCC2)o1	·	·	·	-0.0468	·
CCN(CC)CCCNC(=O)C1c2cc(OC)c(OC)cc2C(=O)N(C)C1c1cccs1 (configuration not stated)	19.1	0.8	0.3	0.76	74.5*
Cc1ccc(-c2c(C#N)c(N)n3c(nc4ccccc43)c2C#N)cc1	63.8*	0.4	0.9	0.51	11.8
CCOC(=O)C(C)n1cnc2c(nnn2Cc2ccc(C)cc2)c1=O (configuration not stated)	-190.7	2.9*	0.5	0.0883	53.0*
N#C/C(=C/c1ccc(N2CCOCC2)o1)c1ccc(Br)cc1	0.0	1	0.8	-3.44	24.8
CC(C)Nc1nc(NC(C)C)nc(C(N)=O)n1	23.8	0.8	0.9	-0.0702	5.3
Cc1cc(C)n(-c2nc3ccccc3c(=O)n2OCC(=O)Nc2c(C)cccc2C)n1	51.6*	0.5	0.9	·	11.1
SMILES	CYP2C9 inhib	CYP2C9 activ	CYP2C19 activ	Cav32 inh	CYP2C19 inhib
O=C(NC1CCCC1)c1ccc(S(=O)(=O)N2CCCC2)cc1	30.5	0.7	0.9	0.286	5.8
CCCCCC(=O)Nc1nc(C)c(-c2csc(Nc3cc(OC)ccc3OC)n2)s1	55.1*	0.4	0.8	-0.378	18.8
CCN1CCN(Cc2nc3c(c(=O)n(C)c(=O)n3C)n2Cc2ccccc2Cl)CC1	-4.5	1	1	1.51	2.7
O=C(Cn1c(=O)sc2ccccc21)Nc1ccccc1	60.1*	0.4	0.6	1.48	43.4
CCc1nc(NCC2CCCO2)c(C#N)c2c1COC(C)(C)C2 (configuration not stated)	·	·	·	-0.134	·
O=C(CCc1ccccc1)NC(NC(=S)Nc1ccc(Br)cc1)C(Cl)(Cl)Cl (configuration not stated)	96.9*	0	0.7	0.213	29.7
Oc1ccc(-c2nnc(-c3ccc(O)cc3)nn2)cc1	-90.4	1.9	1.1	-0.296	-6.5
C=CCNC(=O)C1CC(=O)N(c2ccc(OCC(=O)Nc3ccccc3)cc2)C1 (configuration not stated)	55.1*	0.4	0.8	-0.0942	18.7
Cc1ccc(C(C(=O)NC2CCCC2)N(Cc2cccs2)C(=O)c2csnn2)o1 (configuration not stated)	·	·	·	0.333	·
Cc1ccc(S(=O)(=O)c2c(C)nn(C(C)(C)C)c2OC(=O)c2ccc(Br)o2)cc1	95.1*	0	0.3	·	69.8*
O=C(C(c1ccccc1)c1ccccc1)N1CCCc2ccccc21	·	·	·	-1.64	·
COc1ccc(OC)c(NC(=O)COC(=O)c2ccc(S(=O)(=O)N3CCOCC3)cc2)c1	5.7	0.9	0.9	0.716	8.4
COCCn1c(=O)[nH]c2cc(C(=O)NCCN3CCN(c4cccc(Cl)c4)CC3)ccc2c1=O	·	·	·	1.36	·
CCOc1ccc(C2CC(=O)c3c([nH]c(C(=O)OC)c3C)C2)cc1OC (configuration not stated)	51.7*	0.5	0.9	-0.65	11.7
Cc1ccc2ccc(C(Nc3ccccn3)c3ccccc3)c(O)c2n1 (configuration not stated)	94.1*	0.1	0.3	-2.55	75.0*
C/C(=C\C(=O)c1ccc(Cl)cc1)Nc1ccc(Br)cc1	·	·	·	-1.54	·
Cc1ccc2c(c1)c1c(n2CC2COC(C)(C)O2)C(=O)CCC1 (configuration not stated)	73.2*	0.3	0.2	·	75.8*
Cc1cc(C)c(NC(=O)C2CC(=O)N(c3ccc4c(c3)OCCO4)C2)c(C)c1 (configuration not stated)	20.5	0.8	0.8	-0.0263	15.5
O=C(c1ccccc1)N1CCCC(c2ccc(Cl)cc2)=N1	44.8	0.6	0.4	-1.29	56.8*
COc1ccc2cc(C(=O)c3ccccc3)c(=O)oc2c1	-52.2	1.5	0.1	0.394	92.2*
CN(Cc1ccccc1)C(=O)C1CCCN(Cc2ccc(Cl)cc2)C1 (configuration not stated)	12.0	0.9	0.8	-1.21	24.8
Cc1ccc(S(=O)(=O)Nc2cc(C)nn2-c2ccccc2)cc1	99.6*	0	1	1.98	4.3
NNC(=O)c1nnn(-c2nonc2N)c1-c1cccs1	6.4	0.9	0.7	1.05	30.1
Cc1onc(COc2ccccc2O)c1Br	9.6	0.9	0.3	-0.00638	72.7*
Nc1nnc(SCC(=O)N2CCc3ccccc32)n1-c1ccccc1	-34.4	1.3	1.2	0.72	-17.5
